Inconclusive results are not listed. Where a call stands in place of a potency, no number is given. The source made the active and inactive calls. Calls come from the whole dose curve; as a rule, active = well fitted inhibition curve with a large enough effect; inconclusive = small, poorly fitted or top-dose-only effect; inactive = flat fitted curve, though single readings scatter.
The compounds below were run against Glutathione peroxidase 1 (Homo sapiens) (UniProt P07203) (assay: Primary qHTS Assay for Inhibitors of Recombinant Selenoprotein Glutathione Peroxidase 1 (GPX1) (AID 1845191; note: nearly all actives have a fitted effect of over 65% in size)). Settings: recombinant GPX1, GR-coupled NADPH fluorescence, 15 min; series mostly up to 27.7 µM.
Sequence of Glutathione peroxidase 1 (Homo sapiens) (P07203 whole entry, looked up): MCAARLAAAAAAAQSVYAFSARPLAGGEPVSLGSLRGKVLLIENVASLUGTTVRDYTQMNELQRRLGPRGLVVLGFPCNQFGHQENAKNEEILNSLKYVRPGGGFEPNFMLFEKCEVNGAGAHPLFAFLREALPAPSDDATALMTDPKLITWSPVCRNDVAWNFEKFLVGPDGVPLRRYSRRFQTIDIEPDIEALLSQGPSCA
Method in brief: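 NADPH consumption tracked by fluorescence at 340/450 nm between t=0 and t=15 min, room temperature. Final mix: 10 nM GPX1, 100 nM glutathione reductase, 1 mM GSH, 0.5 mM NADPH, 0.5 mM cumene hydroperoxide, 0.01% BSA; 30 min compound–enzyme preincubation.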
In the case of CC(=O)O[C@@H]1CC2C(C)(C)C(=O)C=C[C@]2(C)C2CC[C@]3(C)C(=CC(=O)[C@@H]3c3ccoc3)[C@@]21C (some centres undefined), the Potency is reported as “inactive”.
In the case of CC(=O)OC1CC(C(C)(C)O)OC2CCC3(C)OC4=C(C(=O)C=C5C(C)C(OC(C)=O)C6(C)C(C)OC546)C(O)C3C12C (centres undefined), the Potency is reported as “inactive”.
With Cc1ncc(NC(=O)c2ccc(CN3CCN(C)CC3)c(C(F)(F)F)c2)cc1Nc1nccc(-c2cccnc2)n1 the Potency was “inactive”.
In the case of CC1C(O)C(O)C2C(C(=O)OCCc3ccc(O)cc3)=COC(O[C@@H]3O[C@H](CO)[C@@H](O)[C@H](O)[C@H]3O)C12 (some centres undefined), the Potency is reported as “inactive”.
In the case of CC1OC(O[C@@H]2[C@H](O)[C@@H](OC3OC(CO)C(O)C(O)C3O)[C@H](OC(=O)[C@]34CCC(C)(C)C[C@H]3C3=CCC5[C@@]6(C)CC[C@H](O[C@@H]7O[C@H](C(=O)O)[C@@H](O)[C@H](O[C@@H]8OC[C@@H](O)[C@H](O)[C@H]8O)[C@H]7O[C@@H]7O[C@H](CO)[C@H](O)[C@H](O)[C@H]7O)[C@@](C)(C=O)C6CC[C@@]5(C)[C@]3(C)C[C@H]4O)O[C@@H]2C)C(O)C(O)C1OC1OCC(O)C(O)C1O (some centres undefined), the Potency is reported as “inactive”.
In the case of Cc1cc(CNC(=O)c2cc(C(=O)NCc3ccc(F)c(C)c3)ncn2)ccc1F, the Potency is reported as “inactive”.
With C=CC(C)(CCC=C(C)C)O[C@@H]1O[C@H](CO)[C@@H](O)[C@H](O)[C@H]1O (some centres undefined) the Potency was “inactive”.
For COC(=O)C(CC1(O)c2ccccc2N2C(=O)C(CC(C)C)NC21)n1cnc2ccccc2c1=O (centres undefined), the Potency was “inactive”.
With CC(=O)OCC1OC(O[C@H]2CC[C@@]3(C)C(CC[C@]4(C)C3CC=C3[C@@H]5CC(C)(C)CC[C@]5(C(=O)O)CC[C@]34C)[C@]2(C)CO)C(O)C(O)C1OC1OC(C)C(O)C(OC2OCC(O)C(O)C2O)C1O (some centres undefined) the Potency was “inactive”.
In the case of FC(F)(F)c1nnc2c(Sc3ccccc3)nc3ccc(Cl)cc3n12, the Potency is reported as “inactive”.
With CC(C)(OC1OC(CO)C(O)C(O)C1O)C1CCC(O)(CO)C2CC(=O)C(C)(O)C2C1 (centres undefined) the Potency was “inactive”.
For C[C@@H]1O[C@@H](O[C@H]2[C@H](O[C@H]3[C@H](O[C@H]4CC[C@@]5(C)C(CC[C@]6(C)C5CC=C5[C@@H]7CC(C)(C)C[C@@H](O)[C@]7(C)CC[C@]56C)C4(C)C)O[C@H](C(=O)O)[C@@H](O)[C@@H]3O)O[C@H](C(=O)O)[C@H](O)[C@@H]2O)[C@H](O)[C@H](O)[C@H]1O (some centres undefined), the Potency was “inactive”.
In the case of CC1(C)CC=C(C#Cc2ccccc2)c2cc(/C=C/c3ccc(C(=O)O)cc3)ccc21, the Potency is reported as “inactive”.
CC1CCC2(C(=O)OC3OC(CO)C(O)C(O)C3O)CCC3(C)C(=CCC4C5(C)CCC(O)C(C)(CO)C5CCC43C)C2C1(C)O (centres undefined) was tested, and the Potency was “inactive”.
In the case of OC[C@H]1O[C@@H](O[C@H]2[C@H](O)[C@@H](CO)O[C@@H](OCc3ccccc3)[C@@H]2O[C@@H]2OC[C@](O)(CO)[C@H]2O)[C@H](O)[C@@H](O)[C@@H]1O, the Potency is reported as “inactive”.
In the case of CC1(O)CC(O)C2C(C(=O)O)=COC(OC3OC(CO)C(O)C(O)C3OC(=O)/C=C/c3ccc(O)cc3)C21 (centres undefined), the Potency is reported as “inactive”.
With COc1cc2nc(=NC(=O)c3cccnc3)n3c(c2cc1OC)NCC3 the Potency was “inactive”.
For OCC1OC(Oc2cc(O)cc(/C=C/c3ccc(OC4OC(CO)C(O)C(O)C4O)cc3O)c2)C(O)C(O)C1O (centres undefined), the Potency was “inactive”.
With CC(=O)O[C@H]1C[C@@H](O)C(C)(C)C2C[C@@H](OC(C)=O)[C@@]3(C)C4=CCC(C(CO)CC(O)C5OC5(C)C)[C@]4(C)CCC3[C@]21C (some centres undefined) the Potency was “inactive”.
In the case of CC1OC(O[C@H]2CC[C@@]3(C)C(CC[C@]4(C)C3CC=C3C5CC(C)(C)CC[C@]5(C(=O)OC5OC(CO)C(OC6OCC(OC7OCC(O)C(O)C7O)C(O)C6O)C(O)C5O)CC[C@]34C)C2(C)C)C(O)C(O)C1OC1OC(CO)C(O)C(OC2OC(CO)C(O)C(O)C2O)C1O (some centres undefined), the Potency is reported as “inactive”.
For O=C1C(Cl)=C(N2CCOCC2)C(=O)N1c1ccc(Cl)c(Cl)c1, the Potency was “inactive”.
With COC(=O)C1=COC(O[C@@H]2O[C@H](COC(=O)/C=C/c3ccc(O)cc3)[C@@H](O)[C@H](O)[C@H]2O)C2C(CO)=CCC12 (some centres undefined) the Potency was “inactive”.
For C[C@@H]1O[C@@H](O[C@H]2[C@H](OC(=O)[C@]34CCC(C)(C)C[C@H]3C3=CCC5[C@@]6(C)CC[C@H](O[C@@H]7O[C@H](CO[C@@H]8OC[C@H](O)[C@H](O)[C@H]8O[C@@H]8OC[C@@H](O)[C@H](O)[C@H]8O)[C@@H](O)[C@H](O)[C@H]7O)C(C)(C)C6CC[C@@]5(C)[C@]3(C)C[C@H]4O)O[C@H](CO)[C@@H](O)[C@@H]2O)[C@H](O[C@@H]2O[C@H](CO)[C@@H](O)[C@H](O)[C@H]2O)[C@H](O)[C@H]1O[C@@H]1OC[C@@H](O)[C@H](O[C@@H]2OC[C@@H](O)[C@H](O)[C@H]2O)[C@H]1O (some centres undefined), the Potency was “inactive”.
O=C(Nc1ccn(Cc2c(F)cccc2C(F)(F)F)n1)c1c(F)cccc1F was tested, and the Potency was “inactive”.
COC(=O)C1=C[C@@H](O)[C@@H](O)[C@H](O[C@@H]2O[C@H](CO)[C@@H](O)[C@H](O)[C@H]2OC(=O)/C=C/c2ccccc2)C1 was tested, and the Potency was “inactive”.
For C=C1CCC2C(C)(C(=O)OC)CCCC2(C)C1CCC1=CCOC1=O (centres undefined), the Potency was “inactive”.
In the case of CC(=C\C(C)O)/C=C(\C)C(=O)CC1CC(CC(N)=O)CC(=O)O1 (centres undefined), the Potency is reported as “inactive”.
C=C(C)[C@@]1(O)C[C@@]2(C)C(=CC1=O)CC[C@@H](O)[C@@H]2C was tested, and the Potency was “inactive”.
O=C(OC1C=C(CO)C2C(OC3OC(CO)C(O)C(O)C3O)OC=CC12O)c1ccc(O)cc1 (centres undefined) was tested, and the Potency was “inactive”.
In the case of COc1cccc(OC)c1-c1ccc(C[C@H](NC(=O)c2c(Cl)cccc2Cl)C(=O)O)cc1, the Potency is reported as “inactive”.
With C=CC1(C)CC=C2C(CCC3C(C)(C(=O)O)CCCC23C)C1 (centres undefined) the Potency was “inactive”.
CC(O)C1CCC2C3CCC4CC(OC5OC(C(=O)O)C(O)C(O)C5O)CCC4(C)C3CCC12C (centres undefined) was tested, and the Potency was “inactive”.
In the case of CC1(C)CC[C@]2(C(=O)O[C@@H]3O[C@H](CO)[C@@H](O)[C@H](O)[C@H]3O)CC[C@]3(C)C(=CCC4[C@@]5(C)C[C@H](O)[C@H](O[C@@H]6OC[C@@H](O)[C@H](O)[C@H]6O)[C@@](C)(CO)C5CC[C@]43C)C2C1 (some centres undefined), the Potency is reported as “inactive”.
In the case of CCC(C)C(=O)O[C@H]1[C@@H](O[C@H]2O[C@H](CO)[C@@H](O)[C@H](O)[C@H]2O)O[C@H](CO)[C@@H](O)[C@@H]1O (some centres undefined), the Potency is reported as “inactive”.
C/C=C(\C)C(=O)O[C@H]1C=CC(=O)O[C@H]1/C=C/[C@H](O)[C@@H](C)O was tested, and the Potency was “inactive”.
In the case of COc1cc(CCCO)ccc1O[C@@H]1O[C@H](CO)[C@@H](O)[C@H](O)[C@H]1O, the Potency is reported as “inactive”.
For CCC(C)/C=C(C)/C=C/C1=CC2=C(Cl)C(=O)C(C)(OC(C)=O)C(=O)C2=CN1C(CC(=O)O)C(=O)O (centres undefined), the Potency was “inactive”.
With CN(C)C(=O)C(O)C(Cc1ccccc1)NC(=O)c1cc2cc(Cl)ccc2[nH]1 (centres undefined) the Potency was “inactive”.
With CC1(C)C(=O)N2c3ccccc3C(O)(CC(C(=O)O)n3cnc4ccccc4c3=O)C2N1O (centres undefined) the Potency was “inactive”.

Reference: PubChem BioAssay (NCATS)
